{
  "source": "paper PMC8384837",
  "about": "“Expanding the binding specificity for RNA recognition by a PUF domain”",
  "data": [
    {"biological_target": "PUM1 PUF domain R1-RAS (Homo sapiens, UniProt Q14671 828-1176, S863R;R864A;Q867S)", "sequence (Q14671 828-1176 S863R/R864A/Q867S)": "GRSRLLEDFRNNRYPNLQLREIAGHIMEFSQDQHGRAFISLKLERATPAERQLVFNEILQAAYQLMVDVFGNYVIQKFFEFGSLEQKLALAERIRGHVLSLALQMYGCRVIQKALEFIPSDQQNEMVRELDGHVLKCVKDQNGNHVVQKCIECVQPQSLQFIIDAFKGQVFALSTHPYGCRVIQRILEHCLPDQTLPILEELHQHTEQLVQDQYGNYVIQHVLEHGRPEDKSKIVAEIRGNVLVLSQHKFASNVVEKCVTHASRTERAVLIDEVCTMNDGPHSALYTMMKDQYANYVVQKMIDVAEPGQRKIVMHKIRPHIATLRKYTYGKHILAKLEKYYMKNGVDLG", "assay": "yeast three-hybrid, YBZ-1, SC-Leu-His + 0.5 mM 3-AT, 4 days", "settings": "tags: N-Gal4 AD-HA kept; label: inside an RPR1-promoter hybrid RNA with tandem MS2 sites; ssRNA", "outline": "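The interaction score is the logarithmic change in variant frequency from input to selection. It uses log2, with a pseudocount of 1 for absent variants, and frequencies came from PCR-amplified, Illumina-sequenced repeat regions. The libraries were Pumilio-1 PUF domains randomized at the three base-contacting residues per repeat, co-expressed with matching RNA elements in strain YBZ-1 (LexA–MS2 coat fusion, HIS3 reporter). Plating lasted four days on SC-Leu (input) or SC-Leu-His + 0.5 mM 3-AT (selection).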", "values": [
      {"sequence": "GGCUAGAACUAGUGGAUCCCCCGGCGCCCGGCGGCUCGAGCCCGGGUAAGUGUAAAUUGUCUGCAUGCCGCCGGGCGCCAUGCCUGCAGGUCGACUCUAGAAAACAUG", "binding signal": "2.89 log2 enrichment (interaction score)"},
      {"sequence": "GGCUAGAACUAGUGGAUCCCCCGGCGCCCGGCGGCUCGAGCCCGGGUAAGUGUAAAUGGUCUGCAUGCCGCCGGGCGCCAUGCCUGCAGGUCGACUCUAGAAAACAUG", "binding signal": "1.5 log2 enrichment (interaction score)"},
      {"sequence": "GGCUAGAACUAGUGGAUCCCCCGGCGCCCGGCGGCUCGAGCCCGGGUAAGUGUAAAUCGUCUGCAUGCCGCCGGGCGCCAUGCCUGCAGGUCGACUCUAGAAAACAUG", "binding signal": "3.1 log2 enrichment (interaction score)"}
    ]}
  ]
}
